The structures appear in SMILES notation. The campaign covered roughly 10,000 compounds. About 320 (3.2%) were called active. The sample holds actives, similar compounds and a random draw of the others, so the mix is not that of the screen. Unmarked numbers belong to inactive results. No stated cut-off is given here; in the data, active means CPE inhibition mostly above about 9.1% (no sharp cut-off); inactive means mostly below about 7.2%.

The test is described as follows: antivirals protecting cells from dengue CPE – CPE readout, HTS (AID 540333). The conditions noted are these: Dengue virus CPE inhibition in host cells, at 20 µM; active compounds read high.
Consider `Cc1ccc(C(O)(C(=O)NNc2ccc3ccccc3n2)c2ccc(C)cc2)cc1`, for which the CPE inhibition result is “inactive”. `COc1cccc(-c2c(-c3cc(OC)cc(OC)c3)n(C)c3ccc(Br)cc23)c1`: the CPE inhibition is 1.34%. Turning to `Cc1cc(C)cc(N(C(=O)Cn2nnc(-c3ccccc3)n2)C(C(=O)NC2CCCCC2)c2ccccn2)c1` (stereo not given), the CPE inhibition was 2.08%. As for `Cc1cc(C)nc(N/N=C/C=C/c2ccccc2)n1`, the figure is 0.52%. To `COc1ccc(C(=O)n2cc(C(=O)c3cc(C)ccc3O)cn2)cc1OC` belongs 14.3% (active); to `CCOc1cc(/C=C(\C#N)C(N)=O)ccc1OS(=O)(=O)c1ccccc1`, 0.64%.

As to `CC(=O)Nc1ccc(NC(=O)COC(=O)C2(c3ccc(Cl)cc3)CCCC2)cc1`, the CPE inhibition is 0.545%.

Regarding `Cc1ccc(C)c(Nc2ncnc(N)c2[N+](=O)[O-])c1`, the CPE inhibition was 6.21%. As for `Cc1ccc(Cl)cc1NC(=O)c1ccc(NC(=O)CCC(=O)O)cc1`, the figure is 0.84%; as for `CN1CCN(C(=O)c2cnn3c(C(F)(F)F)cc(-c4cccs4)nc23)CC1`, “inactive”. To `CSc1ccc(/C=C(\C#N)C(=O)NC2CCCCC2C)cc1` (stereo not given) belongs 18.5% (active); to `CCCn1c(C(C)Nc2nc(-c3ccc(Cl)c([N+](=O)[O-])c3)cs2)nc2ccccc21` (stereo not given), 29.9% (active). `CCOC(=O)c1ccc(-c2ccc(/C=N/NC(=O)CN(c3ccccc3Cl)S(C)(=O)=O)o2)cc1`: the CPE inhibition is 12.9% (active). To `CCOC(=O)CC1C(=O)NCCN1C(=S)Nc1ccccc1` (stereo not given) belongs 0.585%; to `O=C(Cc1ccc(Br)cc1)N1CCN(c2ccccn2)CC1`, “inactive”; to `O=C(NCCc1nc2ccccc2[nH]1)/C(=C/c1ccc2c(c1)OCO2)NC(=O)c1ccccc1`, “inactive”. To `CS/C(=N\S(=O)(=O)c1cccs1)Nc1cccc(Cl)c1C` belongs “inactive”; to `CCC(C(=O)OCC(=O)Nc1ccccc1-c1ccccc1)c1ccccc1` (stereo not given), 4.5%; to `Cc1ccc(NP(=O)(c2ccc(N(C)C)cc2NC(=O)c2cccs2)N2CCOCC2)cc1` (stereo not given), 2.19%. To `CCC(=O)OC1(C)C(=O)C=C2C=C(CCCC(=O)OC)OC=C2C1=O` (stereo not given) belongs “inactive”; to `CC(C)CC(=O)NC1(C(F)(F)F)C(=O)N(CC(C)C)C2=C1C(=O)CC(C)(C)C2` (stereo not given), “inactive”; to `CCCCC1=CC2=CC(=O)C(C)(OC(=O)CC)C(=O)C2=CN1C1CCCC1` (stereo not given), 20.9% (active). As for `O=C(c1cccc(S(=O)(=O)N2CCc3ccccc3C2)c1)N1CCN(c2ccccc2)CC1`, the CPE inhibition was 3%. As for `C[C@H](NC(=O)c1ncn(C)c1C(=O)N[C@@H](C)c1ccccc1)c1ccccc1`, the figure is 0.505%; as for `COc1ccc(NS(=O)(=O)c2ccc(N3CCOCC3)c(NC(=O)c3ccc(OC)cc3)c2)cc1`, “inactive”. To `Cc1ccc(/C=C/C(=O)NCCCN2CCN(CCCNC(=O)/C=C/c3ccc(C)o3)CC2)o1` belongs 0.03%; to `CC1(C)C(C=C(Cl)Cl)C1C(=O)N(Cc1ccccc1Cl)C1CCS(=O)(=O)C1` (stereo not given), 29.9% (active); to `Cc1ccnc(NC(=S)NC(=O)c2ccco2)c1`, 0.58%. To `COc1cc(C(=O)NC(=S)N(CCc2ccccc2)CCc2ccccc2)cc(OC)c1OC` belongs “inactive”; to `CN(C)c1ccc(/C=N/NC(=S)NCc2ccco2)cc1`, 0.335%.

As to `COCCNC(=S)N/N=C(\C)c1ccc2cc(OC)ccc2c1`, the CPE inhibition is 0.1%. To `COc1ccccc1NS(=O)(=O)c1cccc(C(=O)N/N=C/c2ccc3c(c2)OCCO3)c1` belongs “inactive”. To `COCCNC(=O)CCCC(=O)NCCOC` belongs “inactive”.

For `CC(=O)N1CCC2(CC1)CC(=O)c1cc(Cl)ccc1O2`, the CPE inhibition entry was “inactive”. To `CC1=C(C(=O)Nc2ccc(F)c(F)c2)C(c2cccs2)NC(=S)N1` (stereo not given) belongs 0.675%; to `Cc1cc(-c2n[nH]c(=S)n2/N=C/c2cc([N+](=O)[O-])ccc2Cl)n[nH]1`, 10.9% (active). Turning to `O=C(COc1cccc2c1CCN(Cc1ccccc1)C2=O)NCc1ccco1`, the CPE inhibition result was “inactive”.

Turning to `COc1cccc(NC(=O)CCC(=O)Nc2cccc(OC)c2)c1`, the CPE inhibition is 0.18%.

As to `COc1cccc(C2C(C#N)=C(N)Oc3cc(N)ccc32)c1OC` (stereo not given), the CPE inhibition result is “inactive”. Turning to `Cc1ccc(NC(=O)COC(=O)C2(c3ccc(Cl)cc3)CCCC2)cc1`, the CPE inhibition was 10.5% (active). To `CCOC(=O)c1c(NC(=O)CN2C(=O)NC3(CCCCC3)C2=O)sc(C)c1-c1ccc(C)cc1` belongs 9.96%.

As for `Cc1ccc(NNC(=O)C(O)(c2cccc(C(F)(F)F)c2)c2cccc(C(F)(F)F)c2)cc1`, the CPE inhibition is 7.56%. Consider `CC(=O)c1cccc(NC(=O)CCCOc2ccc(C)cc2)c1`, for which the CPE inhibition result is “inactive”. To `Cc1ccccc1NC(=O)C(=O)NC(C)CCc1ccccc1` (stereo not given) belongs “inactive”; to `O=c1[nH]cnc2c1c(-c1ccccc1)cn2-c1ccc(Br)cc1`, 11.8% (active). Consider `O=C(c1cccc(NS(=O)(=O)c2ccc(F)c(F)c2)c1)N1CCN(Cc2ccccc2)CC1`, for which the CPE inhibition result was “inactive”.

As to `C=CCN1c2ccccc2[C@]23C[C@@H](C(=O)OC)N(C(=O)NC4CCCC4)C2=NC(C(=O)OC)=C(C(=O)OC)[C@H]13`, the CPE inhibition is 0.19%. To `CCCc1nc2c(c(=O)c3ccccc3n2C)c(=O)n1-c1ccc(F)cc1` belongs 1.89%; to `COc1ccc(NCc2ccc([N+](=O)[O-])s2)cc1`, 16.8% (active); to `CCn1cc([N+](=O)[O-])c(C(=O)N2N=C(c3ccc(O)c(OC)c3)CC2c2ccccc2O)n1` (stereo not given), 2.17%.

With `COc1ccc(C(=O)N[C@H](C(=O)Nc2nc3c(s2)CCCC3)C(C)C)cc1`, the CPE inhibition is 18.9% (active). To `Cc1ccccc1Nc1nc(N)nc(COC(=O)c2ccc(O)cc2)n1` belongs “inactive”. To `O=C(CNC(=O)C1CCCCC1)Nc1cc(Cl)ccc1Cl` belongs “inactive”.

As to `CC(C)C[C@@H](COc1ccccc1)N1CCN(Cc2ccccc2)CCC1=O`, the CPE inhibition is 0.51%. With `O=C(NC(=S)N1CCN(c2ccc(F)cc2)CC1)C12CC3CC(CC(C3)C1)C2`, the CPE inhibition was 0.245%.

For the origin of these results see PubChem BioAssay AID540333 (Southern Research Specialized Biocontainment Screening …, 2011).
